Assay results as given in PubChem BioAssay AID504766 (The Scripps Research Institute Molecular Screening Center, 2011).
Values joined by “and” are separate entries in the source; they are usually repeats but may differ in a detail not shown here. Equal values may be shown once. Screen size: about 340,000 compounds; about 3,400 (1%) were called active. Many of the other results were omitted from the sample, so actives are more common in it than they were. A number with no mark means an inactive call.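 The calls were made as follows: active = inhibition above the mean over all tested compounds plus 3 SD (cut at about 4.2% in these data); inactive = the rest.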

Each compound was assayed against Nuclear receptor subfamily 0 group B member 1 (Homo sapiens) (UniProt P51843) (assay: DAX1 (NR0B1) inhibitors, primary screen, cell-based, HEK293, Gal4-DAX1, luciferase luminescence (AID 504766;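 also: 0% = DAX1-transfected cells with DMSO and 100% = empty-vector control cells with DMSO; inhibition shows as a rise in luminescence from relieved DAX1 repression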)). Settings: HEK293 Gal4-DAX1 luciferase reporter, at 6.75 µM, hits give high values.
Nuclear receptor subfamily 0 group B member 1 (Homo sapiens), sequence (P51843 207-470 limits assumed): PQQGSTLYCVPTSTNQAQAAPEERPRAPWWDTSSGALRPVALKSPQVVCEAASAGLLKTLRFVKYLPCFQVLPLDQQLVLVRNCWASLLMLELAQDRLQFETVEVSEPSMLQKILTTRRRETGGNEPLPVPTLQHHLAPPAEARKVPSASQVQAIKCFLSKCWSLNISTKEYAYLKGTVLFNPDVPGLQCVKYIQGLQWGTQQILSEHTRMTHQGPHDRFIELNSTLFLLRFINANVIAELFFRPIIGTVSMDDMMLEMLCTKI

With `COC(=O)C1NN=C(C(=O)c2ccc(Br)cc2)C1c1cccc(Br)c1` (configuration not stated) the inhibition was 5.4% (active).
`COc1ccc(C(=O)O/N=C(\N)c2ccccn2)cc1[N+](=O)[O-]` was tested, and the inhibition was 4.71% (active).
`CNS(=O)(=O)c1ccc(NC(=O)C2CC(=O)N(c3ccc(Cl)cc3)C2)cc1` (configuration not stated) was tested, and the inhibition was 4.35% (active).
`O=C(NCc1ccc(F)cc1)C1CCC(CNc2c(N3CCOCC3)c(=O)c2=O)CC1` (configuration not stated) was tested, and the inhibition was 5.78% (active).
With `COc1ccc(CNC(=O)C2CCC(CNc3c(N4CCOCC4)c(=O)c3=O)CC2)cc1` (configuration not stated) the inhibition was -0.15% and -0.24%.
`O=S(=O)(c1ccccc1)N1CCc2ccccc21` was tested, and the inhibition was 5.18% (active).
With `CC(C)C(=O)N1c2ccccc2NC2=C(C(=O)CCC2)C1c1ccc(N(C)C)cc1` (configuration not stated) the inhibition was 4.33% (active).
In the case of `CC(C)=NN1C(=O)c2ccccc2NC1(C)C`, the inhibition is reported as 5.58% (active).
With `O=C(/C=C/c1cnc2ccccc2n1)NC1CCCCCC1` the inhibition was 4.47% (active).
For `COc1ccccc1N1CCN(/N=C/c2ccc(O)cc2O)CC1`, the inhibition was 5.15% (active).
In the case of `CCOC(=O)/C(C#N)=C\c1c(C)cc(C)c(COC(C)=O)c1C`, the inhibition is reported as 5.6% (active).
In the case of `COC(=O)C(C)NC(=O)COc1ccc2ccccc2c1` (configuration not stated), the inhibition is reported as 4.35% (active).
`CCn1c(SCC(=O)NC2CCCC2)nnc1-c1ccoc1C` was tested, and the inhibition was 4.45% (active).

Compared with `COC(=O)C1=C(C)N(C)C(C)=C(C(=O)OC)C1c1cccc(Br)c1`, `COc1ccc(C(=O)c2oc3ccc(Br)cc3c2NC(C)=O)cc1` is higher in inhibition: -0.19% for the first, 0.74% for the second.

Compared with `Cc1ccc(C(=O)OCC(=O)NC2CCCCCCC2)cc1C`, `CC(C)c1cc(C(=O)NC2CCCCCC2)c2ccccc2n1` is lower in inhibition: 1.83% for the first, -1.68% for the second.

First: CCOC(=O)c1cc(-c2sc(NC(=O)c3ccccc3)nc2C)n(-c2ccc(Br)cc2)n1
Second: Cc1c(NC(=O)COC(=O)/C=C/c2cccc(F)c2)c(=O)n(-c2ccccc2)n1C
The inhibition of the first is higher: -0.34% for the first, -0.66% for the second.

Going from `COc1ccccc1OCC(=O)O/N=C(\N)c1ccccn1` to `N/C(=N\OC(=O)c1ccc([N+](=O)[O-])cc1)c1ccccn1`, the inhibition falls from 2.91% to 0.14%.

Compared with `CCN(CC)C(=O)C(C)N1c2cccc3cccc(c23)S1(=O)=O` (configuration not stated), `C[C@H]1CN([C@@H](C)CO)S(=O)(=O)c2ccc(Br)cc2O[C@H]1CN(C)C(=O)c1cnccn1` is lower in inhibition: 0.49% for the first, -0.34% for the second.

Going from `COc1ccc(NC(=O)CN2C(=O)NC(C)(c3ccccc3)C2=O)cn1` (configuration not stated) to `COc1ccc(NC(=O)CSc2nnnn2-c2cccc(OC)c2)cc1`, the inhibition falls from 1.1% to 0.03%.

Going from `Cc1ccc(-c2ccc(C3=CC(=O)CC(C)(C)C3=O)cc2)cc1` to `CCCC(=O)N1c2ccccc2NC2=C(C(=O)CCC2)C1c1ccc(F)cc1` (configuration not stated), the inhibition falls from 3.24% to -0.04%.

Going from `Cc1ccc(N2CC(C(=O)Nc3ccc(S(=O)(=O)N4CCCC4)cc3)CC2=O)cc1C` (configuration not stated) to `O=C(Nc1ccc(S(=O)(=O)N2CCCCC2)cc1)C1CC(=O)N(c2ccc(F)cc2)C1` (configuration not stated), the inhibition falls from -0.34% to -1.03%.

Compared with `Nc1cc(C(=O)N2CCN(c3ccccc3Cl)CC2)ccc1N1CC2CC(C1)c1cccc(=O)n1C2` (configuration not stated), `COc1cccc(OC)c1C(=O)N1CCN(Cc2ccccc2F)CC1` is higher in inhibition: 2.59% for the first, 2.65% for the second.

First: CC(NC(=O)C1CCC(CNc2c(N3CCOCC3)c(=O)c2=O)CC1)c1ccccc1 (configuration not stated)
Second: CC1CCCCC1NC(=O)Cn1c(=O)cnc2ccccc21 (configuration not stated)
The inhibition of the first is higher: 0.2% for the first, -1.16% for the second.

Going from `C[C@H]1CN([C@@H](C)CO)C(=O)CCCn2cc(nn2)CO[C@@H]1CN(C)C(=O)Nc1ccccc1` to `C[C@H]1CN([C@@H](C)CO)C(=O)CCCn2cc(nn2)CO[C@@H]1CN(C)S(=O)(=O)c1ccc(-n2cccn2)cc1`, the inhibition rises from 1.03% to 2.41%.

Compared with `CCn1c(=O)c(=O)n(CC)c2cc(S(=O)(=O)N3CCc4ccccc43)ccc21`, `O=S(=O)(c1ccc2c(c1)OCCO2)N1CCc2ccccc21` is higher in inhibition: -1.26% for the first, 0.28% for the second.

Going from `CCC(=O)N1c2ccccc2NC2=C(C(=O)CCC2)C1c1ccco1` (configuration not stated) to `CC(=O)N1C(=O)C2(Nc3ccccc3N2)c2ccccc21`, the inhibition rises from -0.14% to 0.59%.

Compared with `COc1ccc(-c2ccc(CN3C(C(C)C)C(=O)N(Cc4cn(CC5CCCCC5)nn4)CCS3(=O)=O)cc2)cn1` (configuration not stated), `COc1ccc([C@H]2N[C@]3(CCCN(CC4CCCCC4)C3=O)[C@H]3C(=O)N(C)C(=O)[C@@H]23)cc1` is higher in inhibition: -0.57% for the first, 0.64% for the second.

First: CC(=O)NN1C(=O)c2ccccc2NC1c1ccccc1 (configuration not stated)
Second: O=C(c1ncn2c1c(=O)[nH]c1ccccc12)N1CCc2ccccc2C1
The inhibition of the first is lower: -1.71% for the first, -0.1% for the second.

First: O=C(NCc1nnnn1-c1ccc(Cl)cc1)c1ccc([N+](=O)[O-])o1
Second: COCCNC(=O)COc1ccc(N(C)S(=O)(=O)c2ccc3ccccc3c2)cc1
The inhibition of the first is higher: 0% for the first, -1.92% for the second.

Going from `N#CCCC(C#N)(c1cccnc1)N1CCOCC1` (configuration not stated) to `CCOC(=O)/C(C#N)=C/c1ccc(N2CCN(Cc3ccccc3)CC2)cc1`, the inhibition rises from -0.32% to -0.11%.

Compared with `COc1ccccc1N1CCN(/N=C\C(Br)=C\c2ccccc2)CC1`, `COc1cc(/C=N/N2CCN(c3ccccc3)CC2)ccc1OC(C)=O` is higher in inhibition: -0.74% for the first, -0.26% for the second.

Going from `COc1ccc([C@H]2N[C@]3(CCCN(Cc4ccco4)C3=O)[C@H]3C(=O)N(C)C(=O)[C@@H]23)cc1` to `COc1ccc2nc(-c3ccccn3)ccc2c1`, the inhibition falls from 0.93% to -0.26%.

Compared with `O=C(C1CCCO1)N1CCN(C(=O)C23CC4CC(CC(C4)C2)C3)CC1` (configuration not stated), `Cc1occc1-c1nnc(SCC(=O)NC2CCCCC2)o1` is higher in inhibition: -0.78% for the first, 0.12% for the second.

Compared with `COC(=O)/C(C#N)=C/c1occc1C`, `CCn1c(SCC(=O)NC2CC2)nnc1-c1ccccc1OC` is higher in inhibition: -0.79% for the first, 1.22% for the second.

Going from `O=S(=O)(c1cccc(C(F)(F)F)c1)N1c2ccccc2-n2cccc2C1c1cccnc1` (configuration not stated) to `CN(C)S(=O)(=O)c1cccc(NC(=O)COc2ccc3ccccc3c2)c1`, the inhibition falls from 0.07% to -1.43%.
